Measured values from PubChem BioAssay AID488852 (National Center for Advancing Translational Sciences (NCATS), 2010).
Activity calls are given as the source filed them. The call rests on the fitted dose curve; in most records, active means well fitted curve in the direction sought with a large enough effect; inconclusive means small, poorly fitted or top-dose-only effect, or another doubt; inactive means no such curve, though single readings can be large or run the other way.

Target: Lysosomal acid glucosylceramidase (Homo sapiens) (UniProt P04062)
Assay: qHTS Assay for Inhibitors and Activators of N370S glucocerebrosidase as a Potential Chaperone Treatment of Gaucher Disease: Activity in N370S Spleen Homogenate Confirmation Using Alternate Substrate for Probe SAR
Details: N370S patient spleen homogenate, resorufin-glucoside fluorescence; series mostly up to 57.5 µM
Text: NIH Chemical Genomics Center [NCGC] NIH Molecular Libraries Probe Production Centers Network [MLPCN] MLPCN Grant: MH086442-01 Assay Submitter (PI): Wei Zheng Glucocerebrosidase (GC) catalyzes the hydrolysis of beta-glucocerebroside to glucose and ceramide in lysosomes. Mutations in the glucocerebrosidase gene result in Gaucher disease, an autosomal recessive lysosomal storage disorder. Many of the mutations encountered in patients with Gaucher disease are missense alterations that may cause misfolding, decreased stability and/or mistrafficking of this lysosomal protein. […] These inhibitors include iminosugar analogs and three non-iminosugar inhibitors identified from a previous HTS of 62,000 compounds with the wild type recombinant enzyme. However, the enhancement of enzyme activity by the chaperone action of an enzyme inhibitor must be balanced against the direct inhibition of the enzyme. An enzyme activator could also function as a chaperone by binding to the enzyme and helping to correct its misfolding and mistrafficking. While activators for GC have not yet been identified, they may have better therapeutic potential than inhibitors. Therefore the discovery and development of chemical activators may provide a new strategy for the chaperone therapy. We have optimized a new assay using N370S mutant GC derived from the spleen of a Gaucher patient. […] In addition, the MLPCN compound library has expanded, which increases the chance of finding new and better probes. This confirmation assay tests for compound activity in spleen homogenate from a patient homozygous for the N370S mutation using an alternate resorufin-based substrate.
NCGC Assay Protocol Summary: This is a fluorogenic enzyme assay with resorufin-beta-D-glucopyranoside as the substrate and mutant N370S glucocerebrosidase from human spleen homogenate as the enzyme preparation. Upon the hydrolysis of this fluorogenic substrate, the resulting product, […] which can be detected by a standard fluorescence plate reader. Data were normalized to the controls for basal activity (without enzyme) and 100% activity (with enzyme). The AC50 values were determined from concentration-response data modeled with the standard Hill equation. Assay buffer: 50 mM citric acid (titrated with potassium phosphate to pH 5.0), 100 mM potassium chloride, 10 mM sodium chloride, 1 mM magnesium chloride, 0.01% Tween-20. 1536-well assay protocol: (1) Add 2 ul/well of spleen homogenate (27 ug final) (2) Add 23 nL compounds in DMSO solution. The final titration was 0.5 nM to 58 uM. (3) Add 2 ul of substrate (1 mM final) (4) Incubate at 37C for 40 min. (5) Add 2 ul stop solution (1M NaOH and 1M Glycine mixture, pH 10) (6) Detect the assay plate in a ViewLux plate reader (PerkinElmer) with Ex=365 nm and Em=440nm. Keywords: Glucocerebrosidase, beta-glucosidase, Gaucher Disease, pharmacological chaperone, chaperone therapy, high throughput screening, glucocerebrosidase inhibitor, MLSMR, MLSCN, NIH Roadmap, qHTS and NCGC

Chain of Lysosomal acid glucosylceramidase (Homo sapiens) (P04062 whole entry N409S): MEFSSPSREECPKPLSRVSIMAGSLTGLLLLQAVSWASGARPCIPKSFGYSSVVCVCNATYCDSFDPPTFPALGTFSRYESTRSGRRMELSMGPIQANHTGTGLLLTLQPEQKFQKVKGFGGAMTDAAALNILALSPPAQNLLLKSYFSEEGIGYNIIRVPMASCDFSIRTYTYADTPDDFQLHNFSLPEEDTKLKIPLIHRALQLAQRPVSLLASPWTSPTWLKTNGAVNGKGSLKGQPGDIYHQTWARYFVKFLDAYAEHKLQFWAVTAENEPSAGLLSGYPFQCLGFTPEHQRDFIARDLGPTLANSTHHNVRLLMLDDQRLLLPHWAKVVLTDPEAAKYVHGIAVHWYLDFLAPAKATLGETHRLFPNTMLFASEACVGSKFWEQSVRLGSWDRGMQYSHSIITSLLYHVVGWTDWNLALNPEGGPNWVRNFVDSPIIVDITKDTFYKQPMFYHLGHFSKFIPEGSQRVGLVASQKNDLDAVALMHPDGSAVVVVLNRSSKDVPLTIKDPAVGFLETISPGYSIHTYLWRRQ

outcome, inactive:
C#Cc1ccc(NC(=O)c2cnn3c(C)cc(C)nc23)cc1, CC(=O)Nc1ccc(NC(=O)c2cnn3c(C)cc(C)nc23)cc1, CCc1ccc(NC(=O)c2cnn3c(C)cc(C)nc23)cc1, Cc1cc(C)n2ncc(C(=O)NC(C)C)c2n1, Cc1cc(C)n2ncc(C(=O)Nc3ccccc3C)c2n1, Cc1cc(C)n2ncc(C(=O)Nc3cccc(C(F)(F)F)c3)c2n1, Cc1cc(C)n2ncc(C(=O)Nc3ccc(C)c(C)c3)c2n1, Cc1cc(C)n2ncc(C(=O)Nc3ccc4c(c3)CCC4)c2n1, COc1ccc(NC(=O)c2cnn3c(C)cc(C)nc23)cc1OC, CC(=O)c1ccc(NC(=O)c2cnn3c(C)cc(C)nc23)cc1, Cc1cc(C)n2ncc(C(=O)N3CCCC3)c2n1, Cc1cc(C)n2ncc(C(=O)Nc3ccc(Br)cc3)c2n1, COc1cc(NC(=O)c2cnn3c(C)cc(C)nc23)cc(OC)c1OC, O=C(Nc1cnn(Cc2ccc(F)cc2)c1)c1cnn2c(C(F)F)cc(-c3ccccc3)nc12, Cc1ccc(NC(=O)c2cnn3c(C)cc(C)nc23)cc1, Cc1cc(C)n2ncc(C(=O)NCc3ccco3)c2n1, Cc1cc(C)n2ncc(C(=O)Nc3ccc4c(c3)OCCO4)c2n1, Cc1cc(C)n2ncc(C(=O)Nc3ccncc3)c2n1, CNC(=O)c1cnn2c(C)cc(C)nc12, Cc1cccc(NC(=O)c2cnn3c(C)cc(C)nc23)c1, Cc1cc(C)n2ncc(C(=O)NC3CCCCC3)c2n1, Cc1cc(C)n2ncc(C(=O)NCC(C)C)c2n1, Cc1cc(C)n2ncc(C(=O)Nc3ccccc3)c2n1, Cc1ccc(NC(=O)c2cnn3c(C)cc(C)nc23)c(C)c1, CC(=O)Nc1ccccc1NC(=O)c1cnn2c(C)cc(C)nc12, COc1ccc(NC(=O)c2cnn3c(C)cc(C)nc23)cc1F, Cc1cc(C)n2ncc(C(=O)Nc3ccc(C#N)cc3)c2n1, Cc1cc(C)n2ncc(C(=O)Nc3cccc(C#N)c3)c2n1, COc1ccc(NC(=O)c2cnn3c(C)cc(C)nc23)cc1, Cc1cc(C)n2ncc(C(=O)Nc3ccc4c(c3)OCO4)c2n1, Cc1cc(C)n2ncc(C(=O)Nc3ccc(C(F)(F)F)cc3)c2n1, COc1ccc(NC(=O)c2cnn3c(C)cc(C)nc23)cc1Cl, Cc1cc(C)n2ncc(C(=O)NC3CCC(C(C)(C)C)CC3)c2n1 (configuration not stated), CC(=O)c1cccc(NC(=O)c2cnn3c(C)cc(C)nc23)c1, Cc1cc(C)n2ncc(C(=O)NCc3ccccc3)c2n1, Cc1cc(C)n2ncc(C(=O)Nc3ccc(C(C)(C)C)cc3)c2n1, Cc1cc(C)n2ncc(C(=O)Nc3ccc(S(C)(=O)=O)cc3)c2n1
